Over roughly 2,300 sequences, “median log2 fold change of GCK-ALFA target abundance (FLAG IP / Myc IP barcode read proportion)” has its median near 0.095; the lowest 2% begin near -0.47. For the sample, the lowest values were picked, then their nearest neighbours and some sequences at random.
B1: LC3A_3_1411 (protein)
chain: LEERLAATEALLREAGHSEETLAAFRRLVELLLERGAEEEAERVLELVAEAKDISSEDLLAVLEEVIRALEEEGASPEEAVERLEELLRIARAEQEIEEL
B2: LC3A_147_452 (protein)
chain: ATYVITVDVLLRNDPELAERIEEEIKKIGEENGAEVEVEREEIQETPTTTEYFLRVTLKTTDEEKALKALQEVSELLDRTAEEHPESFLGAMISFEKIED
B3: LC3A_28_842 (protein)
chain: SKTEENIKKALAEAKEAAEKGESKVITLKVYKGDTEEEIDKIIETLEEIAEILKDLPNQAIIIEFEEPIDPEHQDKIIDKAEEIEKKYPNITVIIALPEE
B4: LC3A_28_844 (protein)
chain: SKTEKDIKEALERAKRAAEEGKSEVITIKVYKGDTEEEINKIIETLEEIAEILKDLPNQAILIDFEEKIDEEHQNKIIDKAEEIEKKYPNITVIIALPEE
B5: LC3A_28_846 (protein)
chain: SKTEEDIEKALKEAKEAAKKGEPAVIELKVYKGDTEEEIEKIIEALEEIAEILKDLPNQAILINFEEVIDEEHQNKILDKAEEIEKKYPNVTVIIALPEE
B6: LC3A_132_311 (protein)
chain: SEEKYKEIKEELEKKLKEAEKNIKDKEKVEKLLEEIRKLLEEAEEELSPEQVAELYDEVADRLWKLSQKALEAGQEDVALELDAAAIEAASRSLEAEKLI
B7: LC3A_free_46_2418 (protein)
chain: YRGIVEADLLGLTEEQVEEVIERVKEKAKRLEEEYGVKVEVEVEVEKNEDGTYFLRIKVTIEGEDREKVEKAANEVVDLLEKLADEYGAAMIISIEFEEL
B8: LC3A_147_515 (protein)
chain: MYEVDIDILVKREGEEEVLEELEEILEELREEGYEVEVLEKRIEREGDEVFIYVKVLIRAPTPEEAEKAVNRLISRLEELEEKHKDLILGSLISVEKIEP

molecular target: MAP1LC3A, Q9H492; test: median log2 fold change of GCK-ALFA target abundance (FLAG IP / Myc IP barcode read proportion) (log2 ratio); each designed protein is fused to an ALFA-tag nanobody in HEK293 cells to bring the named protein to FLAG-tagged glucokinase (GCK); Myc marks an untargeted standard; higher = target protein stabilised (more abundant); settings: target protein: 3xFLAG-MCP-GCK-ALFA reporter; HEK293 landing pad (RPLP)
Procedure, shortened: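 Binders fused to an ALFA nanobody were recombined as a library into HEK293 landing-pad cells, which were induced with 2 μg mL^−1 doxycycline and then transfected to express a FLAG-tagged target and a Myc-tagged standard. After 48 h, circular RNA barcodes recovered by anti-FLAG and anti-Myc immunoprecipitation of lysates were reverse transcribed, amplified and sequenced. Each binder's target abundance is the median log2 ratio of FLAG to Myc barcode read proportions, from barcodes present at ≥10^−7 in both replicates, binders carrying ≥3 barcodes per replicate, a 10^−6 pseudocount and pooled replicates.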

| Binder | median log2 fold change |
| --- | --- |
| B1 | 0.212 |
| B2 | -0.0647 |
| B3 | -0.297 |
| B4 | -0.471 |
| B5 | -0.293 |
| B6 | 0.256 |
| B7 | 0.196 |
| B8 | -0.205 |

— the supplement of paper PMC12632987
